Assay results as given in PubChem BioAssay AID1490 (National Center for Advancing Translational Sciences (NCATS), 2009).
Out of some 310,000 compounds screened, about 11,000 (3.5%) were called active. Not shown: some 4% with an inconclusive outcome. This excerpt belongs to a sample that is enriched for actives. Unmarked numbers belong to inactive results. The call rests on the fitted dose curve; in most records, active means well fitted inhibition curve with a large enough effect; inconclusive means small, poorly fitted or top-dose-only effect, or another doubt; inactive means no such curve, though single readings can be large or run the other way. Non-standard residues stand in square brackets, D forms with d. Residues, ends and D or L forms follow the SMILES beside them. *: point of attachment. PhAc = O=C(Cc1ccccc1)*

Target: 4'-phosphopantetheinyl transferase ffp (Bacillus subtilis) (UniProt Q9F4F7)
Experiment: qHTS Assay for Inhibitors of Bacillus subtilis Sfp phosphopantetheinyl transferase (PPTase);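 further: the enzyme is Sfp with the accession as filed and its product quenches rhodamine fluorescence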;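 on largest response in the series, negative = inhibition: 0% = enzyme reaction without inhibitor and -100% = no enzyme wells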
Details: Biochemical Sfp PPTase activity
Method in brief: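 Compounds were incubated with enzyme (final 15 nM) for 15 min at room temperature before substrate addition started the reaction. Fluorescence at 525 nm excitation, 598 nm emission was recorded immediately and after 30 minutes.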
Potency means the concentration at half of the fitted maximal effect.

Compared with `CCCn1nc(NC(=O)C(C)C)c2cc3cc(OC)ccc3nc21`, `CCCSc1nc2sc3c(c2c(=O)n1-c1ccc(OC)cc1)CCN(C)C3` is lower in largest response in the series, negative = inhibition: 4.66% for the first, -7.59% for the second.

Going from `CC(O)COc1ccccc1` (centres undefined) to `S=c1[nH]nc(COc2ccccc2)n1-c1ccccc1`, the largest response in the series, negative = inhibition rises from 12.6% to 21.2%.

First: COc1ccc(N(CC(=O)NCc2ccc(F)cc2)C(=O)CCC(=O)Nc2nccs2)cc1
Second: CN(CCC(=O)Nc1cc(S(=O)(=O)N(C)C)ccc1Cl)CC(=O)Nc1ccc(F)cc1
The largest response in the series, negative = inhibition of the first is lower: -11.5% for the first, 13.5% for the second.

First: O=C1CCC(=O)N(c2ccccc2)N1
Second: NC(=O)c1c(NC(=O)c2ccccc2)sc2c1CCCC2
The largest response in the series, negative = inhibition of the first is lower: -3.33% for the first, 4.07% for the second.

Compared with `Cn1c(N)c(C(=O)COC(=O)c2cc(C(F)(F)F)nc3c(C(F)(F)F)cccc23)c(=O)n(C)c1=O`, `COc1ccc(/C=N/NC(=O)c2cccc(C(F)(F)F)c2)cc1` is lower in largest response in the series, negative = inhibition: 13.8% for the first, -22% for the second.

Compared with `N#C/C(=C/c1ccc(N2CCCCC2)o1)C(=O)NCCc1c[nH]c2ccccc12`, `N#C/C(=C\c1ccc(N2CCOCC2)o1)C(=O)N1CCOCC1` is higher in largest response in the series, negative = inhibition: -16.2% for the first, -13.7% for the second.

Compared with `CCCCC[C@H]1CN(C2CCCCC2)C(=O)[C@@H]1CC(=O)NCc1ccc(OC)cc1`, `CN(C)S(=O)(=O)N1CCC(Oc2cccc(C(=O)NCCCC3CCCC3)c2)CC1` is higher in largest response in the series, negative = inhibition: -4.46% for the first, -2.01% for the second.

Going from `O=C(Nc1ccccc1N1CCN(C(=O)c2ccccc2)CC1)c1ccco1` to `O=C(NC(c1ccccc1)c1ccccc1)N1CCN(CCO)CC1`, the largest response in the series, negative = inhibition falls from 14.1% to 5.46%.

Compared with `CC(C)[C@@H](NC(=O)OC(C)(C)C)C(=O)NCC1CCC(C(=O)N[C@@H](Cc2ccccc2)C(=O)O)CC1` (some centres undefined), `CC(C)C[C@@H](NC(=O)[C@H]1CCCN1C(=O)Cc1ccccc1)C(N)=O` (PhAc-[dP]-[dL]-NH2) is higher in largest response in the series, negative = inhibition: 6.54% for the first, 21.3% for the second.

First: O=C(O)CCCCCCCCc1cn(CN2C(=O)c3ccccc3C2=O)nn1
Second: Cc1ccc(C(=O)CSc2nnc(Cn3nnc4ccccc43)n2C)cc1
The largest response in the series, negative = inhibition of the first is lower: -11% for the first, 4% for the second.

First: Cc1ccc(NS(=O)(=O)c2ccc(C)c(NC(=O)COc3ccc4ccccc4c3)c2)c(C)c1
Second: NS(=O)(=O)c1ccc(CNC(=O)c2cccc(Oc3ccccc3)c2)cc1
The largest response in the series, negative = inhibition of the first is lower: -28.6% for the first, 5.75% for the second.

Compared with `Cc1cccc(COc2ccccc2/C=N/Nc2ccc([N+](=O)[O-])cc2)c1`, `COc1cccc(Cn2cc(/C=N/NC(=O)c3cc(O)cc(O)c3)c3ccccc32)c1` is lower in largest response in the series, negative = inhibition: 24.5% for the first, -18.5% for the second.

First: N#Cc1ccc(/C=C2\CCn3c2nc2cc(C(=O)O)ccc2c3=O)cc1
Second: COc1cccc(CC(=O)N2CCc3nc(COc4ccccc4)c4c(c3C2)CO[C@@H](C)C4)c1
The largest response in the series, negative = inhibition of the first is higher: 31.1% for the first, -1.37% for the second.

Going from `N#Cc1cccc(-c2ccc3ncnc(NCc4cccs4)c3c2)c1` to `COc1ccc2[nH]cc(CCNc3ncnc4ccc(-c5ccc(C(=O)N(C)C)cc5)cc34)c2c1`, the largest response in the series, negative = inhibition rises from -14.8% to -5.41%.

First: O=C(Cc1ccccc1Cl)N1CCOCC1
Second: O=C(COc1nsnc1N1CCOCC1)Nc1ccccc1Cl
The largest response in the series, negative = inhibition of the first is higher: 17% for the first, 10.1% for the second.

Compared with `COC(=O)[C@@]1(Cc2ccc(F)cc2)[C@H]2c3cc(C(=O)N(C)C)n(CCc4c[nH]c5ccc(OC)cc45)c3C[C@H]2CN1C(=O)c1ccccc1`, `CC(CCc1ccccc1)NC(=O)COC(=O)c1ccc(F)cc1` (centres undefined) is lower in largest response in the series, negative = inhibition: 0.76% for the first, -4.51% for the second.

First: O=C(NCc1ccc(Cl)cc1)NCc1ccc(Cl)cc1
Second: O=C(NCc1ccc(Cl)cc1)c1cc(=O)nc2sc(-c3ccccc3)nn12
The largest response in the series, negative = inhibition of the first is lower: -3.32% for the first, 1.8% for the second.

Compared with `Cc1c(C(=O)NCCN(C)C)oc2ccc(S(=O)(=O)N3CCCC3)cc12`, `COc1ccccc1CC(=O)Nc1ccc(S(=O)(=O)N2CCCC2)cc1` is lower in largest response in the series, negative = inhibition: 18.9% for the first, 4.84% for the second.

First: Fc1cc(F)c2nc(Nc3nc4c(F)cccc4s3)sc2c1
Second: Cc1cc(C)c(C#N)c(Nc2cccc(Br)c2)n1
The largest response in the series, negative = inhibition of the first is lower: -0.873% for the first, 6.8% for the second.

Going from `COc1ccc(N2CCN(S(=O)(=O)c3cc(Br)cnc3N)CC2)cc1` to `O=S(=O)(c1cc(Cl)ccc1Cl)N1CCN(Cc2ccco2)CC1`, the largest response in the series, negative = inhibition rises from 7.84% to 22.5%.

First: C=CCc1c(C)nc2cc(-c3ccccc3)[nH]n2c1=O
Second: Cc1ccc(OCc2n[nH]c(=S)n2-c2ccccc2)cc1
The largest response in the series, negative = inhibition of the first is higher: 7.41% for the first, 5.12% for the second.

Compared with `Cc1nc2c(-c3ccc(F)cc3)c(C)nn2c(C)c1CCC(=O)NCc1ccco1`, `COc1cc(OC)cc(-c2nc3nc(C)c(CCC(=O)NCc4ccco4)c(C)n3n2)c1` is higher in largest response in the series, negative = inhibition: -2.36% for the first, 8.97% for the second.

Going from `CC(C)C(=O)Nc1nnc(SCC(=O)N2C(C)CCCC2C)s1` (centres undefined) to `COC(=O)c1ccc(/C=N/N2C(C)CCCC2C)cc1` (centres undefined), the largest response in the series, negative = inhibition rises from -17.7% to 13.3%.

Compared with `COc1ccc(Cl)cc1S(=O)(=O)N1CCN(CC(=O)C(C)(C)C)CC1`, `COc1ccccc1CNC(=O)C1CCN(S(=O)(=O)c2ccc3c(c2)CC(C)N3C(=O)C2CC2)CC1` (centres undefined) is lower in largest response in the series, negative = inhibition: 7.95% for the first, -7.76% for the second.

Compared with `CN(C)S(=O)(=O)c1ccc(N2CCCC2)c(C(=O)Nc2cccc(F)c2)c1`, `CCOc1cccc(NC(=O)C2CCCN(S(=O)(=O)c3ccc(OC)cc3)C2)c1` (centres undefined) is lower in largest response in the series, negative = inhibition: -1.67% for the first, -5.07% for the second.

Compared with `Cc1ccc(C(=O)NCCc2nnc(SCC(=O)Nc3cccc(C(=O)O)c3)n2C)cc1`, `Cn1c(CNC(=O)c2ccccc2F)nnc1SCc1ccc(F)cc1` is lower in largest response in the series, negative = inhibition: 10.4% for the first, -14.5% for the second.

Going from `CC(C)CCN(C(=O)c1csnn1)C(C(=O)NC1CCCC1)c1ccccc1` (centres undefined) to `Cc1cccc(C(=O)NC(=S)N(C)C2CCCCC2)c1`, the largest response in the series, negative = inhibition rises from 13.6% to 17.9%.

Going from `O=C(NC1Cc2ccccc2C1)c1cc(COc2cccc(C(F)(F)F)c2)on1` to `CCOC(=O)C1=C(CN2CCc3ccccc32)NC(=O)NC1c1cccc([N+](=O)[O-])c1` (centres undefined), the largest response in the series, negative = inhibition falls from 24% to 3.8%.

Compared with `Cc1ccc(-c2n[nH]c(=S)n2/N=C/c2cc3c(cc2[N+](=O)[O-])OCO3)cc1`, `CCc1n[nH]c(=S)n1/N=C/c1c[nH]c2ccc(Br)cc12` is higher in largest response in the series, negative = inhibition: -22.6% for the first, 11.4% for the second.

First: CSc1ccc(CCNC(=O)CS(=O)(=O)Cc2nc(-c3ccccc3F)oc2C)cc1
Second: CCOC(=O)C1=C(CN2CCc3ccccc32)NC(=O)NC1c1ccc(Cl)cc1 (centres undefined)
The largest response in the series, negative = inhibition of the first is higher: 17.7% for the first, -11.6% for the second.

First: Cc1cc(Cl)ccc1C(=O)C1CCCN(C(=O)c2nonc2C)C1 (centres undefined)
Second: CCc1nonc1NC(=O)c1oc2ccc(Cl)cc2c1C
The largest response in the series, negative = inhibition of the first is higher: 1.34% for the first, -4.03% for the second.

Going from `COC(=O)c1ccc(/C=N\n2c(C)nnc2C)cc1` to `Cc1cc(C)n(-c2ccc(Cl)c(C(=O)O)n2)n1`, the largest response in the series, negative = inhibition falls from 13.8% to -14.9%.

Compared with `COC(=O)C1=CN(Cc2ccc(OC)cc2)C=C(C(=O)OC)C1c1ccc(O)c(OC)c1`, `COc1ccc(S(=O)(=O)/N=C2\C=C(NS(=O)(=O)c3ccccc3)C(=O)c3ccccc32)cc1` is lower in largest response in the series, negative = inhibition: -3.15% for the first, -20.9% for the second.

Going from `OCCN1CCN(c2nnc(-c3ccccc3)c3ccccc23)CC1` to `O=C(Nc1ccc(-n2cccn2)cc1)C1CCN(Cc2ccsc2)CC1`, the largest response in the series, negative = inhibition falls from 21.7% to -0.783%.

Compared with `CSc1nc2sc3c(c2c(=O)[nH]1)CCc1ccccc1-3`, `Cn1nccc1C(=O)NC1CCCc2c1cnn2-c1ccc(F)cc1F` (centres undefined) is higher in largest response in the series, negative = inhibition: 2.54% for the first, 12.2% for the second.

Going from `Nc1nc2nc(Cl)[nH]c2c(=O)[nH]1` to `Cc1cc(C)n(-c2ccc3nncn3n2)n1`, the largest response in the series, negative = inhibition rises from -9.02% to 10.3%.

`N#C/C(=C/c1ccc(N2CCOCC2)o1)C(=O)N1CCOCC1` was tested, and the Potency was 56.2 µM (active).
In the case of `Cc1ccc(NS(=O)(=O)c2ccc(N/N=C/c3ccccc3OCC(=O)O)c([N+](=O)[O-])c2)c(C)c1`, the Potency is reported as 79.4 µM (active).
With `O=C(NCc1ccc(Cl)cc1)c1cc2c(nc3sccn32)s1` the Potency was 50.1 µM (active).
In the case of `NC(=O)c1c(Nc2nc3c(F)cccc3s2)sc2c1CCCC2`, the Potency is reported as 44.7 µM (active).
With `COc1ccc(-c2cc3nc(C)c(CCC(=O)NC(C)CCc4ccco4)c(C)n3n2)c(OC)c1` (centres undefined) the Potency was 79.4 µM (active).
With `O=C(CN1CCN(S(=O)(=O)c2cc(Cl)ccc2Cl)CC1)c1ccc(O)c(O)c1` the Potency was 50.1 µM (active).
`O=C1CCC(=O)N(O)CCCCCNC(=O)CCC(=O)N(O)CCCCCNC(=O)CCC(=O)N(O)CCCCCN1` was tested, and the Potency was 89.1 µM (active).
For `CCN(CC(=O)Nc1ccc(S(=O)(=O)N2CCCC2)cc1)CC(=O)Nc1cccc(OC)c1`, the Potency was 79.4 µM (active).
`O=C(Cn1cc(/C=N/NC(=O)c2cccc(C(F)(F)F)c2)c2ccccc21)Nc1ccc(F)cc1` was tested, and the Potency was 20 µM (active).
For `O=[N+]([O-])c1ccccc1/C=N/n1c(COc2ccccc2)n[nH]c1=S`, the Potency was 56.2 µM (active).
With `Fc1ccc(/C=N/n2c(COc3ccccc3)n[nH]c2=S)cc1` the Potency was 56.2 µM (active).
With `CCN(CC)S(=O)(=O)c1cccc(-c2n[nH]c(=S)n2/N=C/c2ccc(C(=O)OC)cc2)c1` the Potency was 50.1 µM (active).
With `Cn1c(Cn2nnc3ccccc32)nnc1SCC(=O)c1ccccc1F` the Potency was 50.1 µM (active).
In the case of `OCCN1CCN(C(=S)c2ccc(-c3ccccc3)cc2)CC1`, the Potency is reported as 7.08 µM (active).
`COc1ccc(-n2c(=S)[nH]c3sc4c(c3c2=O)CCc2ccccc2-4)cc1` was tested, and the Potency was 17.8 µM (active).
For `CCOC(=O)C1=C(CN2CCCCCC2)NC(=O)NC1c1cccc([N+](=O)[O-])c1` (centres undefined), the Potency was 89.1 µM (active).
`Cc1cc(C)n(-c2nc(O)cc(=O)[nH]2)n1` was tested, and the Potency was 15.8 µM (active).
